Source: PubChem (several laboratories)
This is a sample that favours compounds with a hit; in the whole collection about 1.8% have one here.
697 NFkB inh – lowers PMA/ionomycin-induced NF-kB signal in 697 B cells; 697 B-cell NF-kB luciferase reporter, 16 h; inhibition, % at 4 µM; 0.33% of 330,000 active; in the data active = inhibition above about 35%
Gli-Sufu block – Gli-Sufu pathway antagonism. 0.74% of 340,000 active. Sufu-KO-LIGHT fibroblasts, Gli luciferase reporter luminescence. inhibition, % at 5 µM;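 active = inhibition above about 55%, limit read from the data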;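 note: 0% = DMSO-treated cells and 100% = wells with medium but no cells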
Jurkat NFkB inh – inhibitors of the PMA/ionomycin-induced NF-kB reporter in Jurkat cells; PMA/ionomycin-induced NF-kB luciferase reporter, luminescence; inhibition, % at 4 µM; 0.53% of 330,000 active; in the data active = inhibition above about 50%
Beta cell apopt – beta cell apoptosis inhibition; protection from apoptosis, % (concentration not given with the values); INS-1E cytokine-induced death, ATP luminescence, 48 h; percent of positive-control rescue, neutral wells zero; 0.8% of 300,000 active;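 active = Every replicate reaches about 75%, or at least half do and their mean reaches it too, limit read from the data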;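 note: 0% = cytokine-treated negative control wells and 100% = positive control rescue; higher means more ATP so stronger rescue from cytokine killing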
Jurkat NFkB conf – inhibitors of the PMA/ionomycin-induced NF-kB reporter in Jurkat cells, retest | AID 435020 | shares compounds with Jurkat NFkB inh | Jurkat NF-kB luciferase, 16 h | inhibition, % at 4 µM | 27% of 2,700 active;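 active = inhibition reaching about 45% at 4 µM in either replicate, limit read from the data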;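 note: plate controls were PMA/ionomycin stimulated DMSO wells for no effect and unstimulated DMSO wells for full effect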
* marks the source's active call; other numbers are inactive results; / = no result given.

SMILES | 697 NFkB inh | Gli-Sufu block | Jurkat NFkB inh | Beta cell apopt | Jurkat NFkB conf
Cc1cc(O)c(-c2cc(C(=O)Nc3cccnc3)[nH]n2)cc1C | -41 | -82 | -178 | -3 | -114
O=C(CSc1nnnn1C1CCCCC1)Nc1ccccc1F | 12 | 0 | 8 | -1 | /
O=C(Nc1ccc(OC(F)F)c(Cl)c1)c1ccccn1 | -160 | -109 | -176 | 6 | -96
COc1ccc(NC(=O)C2CCN(c3nc(C)cc(C)n3)CC2)cc1 | -8 | 4 | -11 | -3 | /
Cc1ccc(NC(=O)Nc2nnc(-c3ccncc3)s2)cc1C | -33 | -13 | -20 | / | /
CCN1/C(=C/c2cccc[n+]2C)Sc2ccc(OC)cc21 | -9 | 77* | 72* | 105* | -5
C/C(N)=C(/C#N)C(=O)CSc1nnc(-c2ccccc2Br)o1 | -217 | -88 | -156 | -9 | -116
COc1cc(CC(=O)OCC(=O)c2ccc3c(c2)OCCO3)cc(OC)c1OC | 1 | -1 | 61* | 39 | 38
Cc1cc(N/N=C/c2ccc(O)cc2)c2cccc(C)c2n1 | -56 | 22 | -6 | 43 | /
COc1ccc(S(=O)(=O)N2c3ccc(F)cc3CCC2C)cc1 (configuration not stated) | 7 | 50 | 40 | / | /
O=C(O)CCCCCNS(=O)(=O)c1cccc2nsnc12 | -3 | 6 | 8 | -2 | /
CCc1nc2ccccc2c(C(=O)OCC(=O)NC2CCCC2)c1C | -6 | 13 | 0 | -12 | /
Cc1ccnc(NC(=O)CNC(=O)c2cccs2)c1 | 13 | -9 | -6 | -13 | /
O=C(C#Cc1cccc([N+](=O)[O-])c1)c1ccccc1 | -49 | / | 10 | 39 | /
Cc1ccc(C(=O)c2cc([N+](=O)[O-])ccc2N2CCOCC2)c(C)c1 | 22 | 47 | 55* | 24 | 50*
COc1ccc(NC(C)=O)cc1S(=O)(=O)N1CCN(C/C=C/c2ccccc2)CC1 | 13 | 9 | -6 | -6 | /
OC1(c2cccs2)CN(c2ccc(Cl)cc2)C2=[N+]1CCCC2 (configuration not stated) | -26 | 12 | -6 | 1 | /
CC(C)N(Cc1ccccc1)S(=O)(=O)c1ccc(Cl)nc1 | 8 | 11 | 3 | -1 | /
COc1ccc(CNC(=O)c2cccc(N3CCCC3=O)c2)cc1 | 21 | -1 | 2 | 2 | /
CN1CCN(c2ccc([N+](=O)[O-])cc2C(=O)c2ccc(Br)cc2)CC1 | -31 | 7 | 73* | 3 | 26
COC(=O)[C@@H](CC(C)C)N(Cc1ccccc1)S(=O)(=O)N(Cc1ccccc1)[C@@H](CC(C)C)C(=O)OC | 3 | 18 | -21 | 42 | /
CC(C)c1ccc(NC(=O)c2cccc(Br)c2)cc1 | -207 | -98 | -234 | 3 | -106
O=C(COc1ccccc1)NCc1ccccc1 | -1 | 2 | -4 | / | /
CC(C)Oc1ccc(C(CCN)C2CCCCC2)cc1 (configuration not stated) | 8 | 12 | 56* | 91* | 11
Cn1nc(C(=O)NNC(=O)c2ccc(Cl)c(S(N)(=O)=O)c2)c2ccccc2c1=O | 16 | 22 | 4 | 1 | /
SMILES | 697 NFkB inh | Gli-Sufu block | Jurkat NFkB inh | Beta cell apopt | Jurkat NFkB conf
Cc1cc(C)c2ccc(N)nc2c1O | -2 | 0 | 52* | 34 | 14
Cc1ccc(O)c(NC(=O)c2cc3nc4c(c(C(F)(F)F)n3n2)CCc2ccccc2-4)c1 | 8 | 7 | 4 | -1 | /
Cc1ccc(C(=O)Nc2ccc3c(c2)OCCO3)cc1 | -221 | -9 | -48 | 1 | /
CCCCc1ccc(N=N/C(C(=O)Nc2ccccc2OC)=C(/C)O)cc1 | 7 | 3 | -6 | 5 | /
O=[N+]([O-])c1ccc(N2CCN(c3cccc(Cl)c3)CC2)nc1 | 5 | 11 | 61* | 5 | 15
CCC(c1nnnn1Cc1ccc(F)cc1)N1CCN(C2CCCCC2)CC1 (configuration not stated) | -14 | 9 | 9 | -1 | /
CCCCCCCCCCn1c2c(c(=N)c3c1CCC3)CCC2 | 0 | 92* | 82* | 118* | 75*
Cc1onc(-c2c(F)cccc2Cl)c1C(=O)NC(=S)NC1CCSC1=O (configuration not stated) | -8 | -3 | -5 | 6 | /
O=C1CC(c2ccc(O)cc2)Oc2cc(O)cc(O)c21 (configuration not stated) | -3 | -3 | 9 | 1 | /
COc1cc(C(=O)Nc2ccc3c(c2)Cc2ccccc2-3)cc(OC)c1OC | -16 | 14 | 54* | 5 | 35
COc1cc(C(=O)OCC(=O)N2c3ccccc3NC(=O)C2(C)C)ccc1OCC(C)C | 5 | -2 | -14 | 5 | /
Oc1ccc2ccccc2c1N=Nc1ccccn1 | -9 | 55 | 62* | 95* | 52*
Cc1nc(Sc2nnnn2C)c2c3c(sc2n1)CCC3 | -173 | 50 | 64* | 61 | 53*
CN(C)S(=O)(=O)c1cccc(NC(=O)CCCC2CCCCC2)c1 | -20 | -6 | -23 | -1 | /
Cc1nc2cc(NC(=O)Nc3cccc([N+](=O)[O-])c3)ccc2n1C | -216 | -113 | -166 | 3 | -118
C=CCOc1c(Cl)cc(CNc2ccc(C)c(Cl)c2)cc1OC | 5 | / | 60* | 47 | 36
CCOC(=O)c1c(C)[nH]c(N=Nc2cccc(OC)c2)c1C | -174 | -110 | -209 | / | -39
CCn1c2ccccc2c2cc(NC(=O)CNCc3ccccc3OC)ccc21 | -5 | -6 | 53* | 12 | 24
CCCN1CCC(=NNc2ccc(S(=O)(=O)N3CCOCC3)cc2[N+](=O)[O-])CC1 | -12 | 48 | 64* | 11 | 2
COc1ccc2[nH]c(-c3cccc(F)c3)cc(=O)c2c1 | -98 | 3 | 37 | 20 | /
FC(F)(F)c1cc(-c2ccco2)nc(-n2cnc3ccccc32)n1 | -5 | 16 | -8 | -8 | /
Cc1cc(C)c2nc(C)cc(N/N=C/c3ccc(O)cc3)c2c1 | -7 | 9 | 98* | / | 81*
CCCOP(=O)(OCCC)C1(Nc2ccc(C)cc2)CCCCC1 | 2 | -7 | 11 | -2 | /
Cc1cccc(S(=O)(=O)Nc2ccc(-c3nc4ccc(C)cc4s3)cc2)c1 | -165 | -83 | -179 | 5 | -52
CN(C)CCNc1ccc2nnn3c4ccc(O)cc4c(=O)c1c23 | / | 9 | / | / | /
O=C(COc1ccc(Oc2ccccc2)cc1)NCc1cn2ccccc2n1 | 4 | -2 | 63* | 2 | 23
C[C@@H]1C(=O)O[C@H]2[C@H]1CC[C@@]1(C)C(=O)C=C[C@@](C)(O)[C@H]21 | 15 | -3 | 1 | 2 | /
CCc1ccc(-c2cc(C)no2)cc1S(=O)(=O)N1CCN(c2ccccc2)CC1 | -65 | 5 | 53* | 6 | 7
Cc1ccc(C(=O)Nc2ccc3c4c(cccc24)CC3)cc1[N+](=O)[O-] | -22 | -1 | 85* | 9 | 13
